Screening data from PubChem.
PTAP TSG101 blk: blocks PTAP/TSG101 interaction to inhibit HIV-1 budding; Q99816; Potency, µM (top dose mostly 115 µM), most hits filed as inhibitors; 340,000 tested, under 10 active; Fluorescence polarization, FITC-PTAP peptide / Tsg101 binding; active = well fitted inhibition curve with a large enough effect in the main read-out, with a control signal flat, not every such curve was filed as active; inconclusive = small, poorly fitted or top-dose-only effect, or effect the other way, or a change in a side signal; inactive = no such curve, though single readings can be large or run the other way
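Compounds were pin-transferred onto Tsg101 binding domain (10 uM final) in HEPES pH 7.5 buffer, then FITC-PTAP peptide was added at 50 nM final. After 20 min at RT, polarization reported peptide displacement across a qHTS concentration series.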
ClpP mod: qHTS Assay for Activators of ClpP; ATP-dependent Clp protease proteolytic subunit (Bacillus subtilis (strain 168)), P80244; purified B. subtilis ClpP, FRET peptide cleavage, 20 min; Potency, µM (series often up to 57.5 µM); 1.9% of 340,000 active; active = well fitted falling curve with a large enough effect; inconclusive = small, poorly fitted or top-dose-only effect; inactive = no such curve, though single readings can be large or run the other way; note: the source files actives as falling curves though it sought activators and does not explain the sign; nearly all actives have a fitted effect of over 65% in size
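Purified B. subtilis ClpP, 10 microg/mL final in Tris/HCl pH8 with KCl, BSA, glycerol and Tween-20, cleaved an Abz/nitrotyrosine-quenched decapeptide. Fluorescence (ex 320, em 430) was read at 0 and 20 min at room temperature. Delta was normalized to 5.8 microM ADEP and DMSO/no-enzyme controls.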
ALOX12 inh: blocks human arachidonate 12S-lipoxygenase. purified 12hLO, xylenol orange hydroperoxide absorbance. P18054. Potency, µM (doses to about 108 µM), usual class: inhibitors. 1.1% of 580,000 active. AID 1671190; active = well fitted curve in the direction sought with a large enough effect; inconclusive = small, poorly fitted or top-dose-only effect, or another doubt; inactive = no such curve, though single readings can be large; an effect the other way counts as inactive or inconclusive
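Purified human 12hLO at 150 nM in 25 mM Hepes, 0.01% Triton X-100, pH 7.0, preincubated 15 min at room temperature with compound. Reaction started with 40 uM arachidonic acid, 30 min at room temperature. Hydroperoxide measured by Fe-xylenol orange, 573/405 nm absorbance ratio.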
TDP1 block: blocks human tyrosyl-DNA phosphodiesterase 1. Q9NUW8. recombinant TDP1, AlphaScreen DNA substrate cleavage. Potency, µM (highest dose often 130 µM), most hits filed as inhibitors. 0.28% of 350,000 active. AID 485290; active = well fitted curve in the direction sought with a large enough effect; inconclusive = small, poorly fitted or top-dose-only effect, or another doubt; inactive = no such curve, though single readings can be large; an effect the other way counts as inactive or inconclusive; note: nearly all actives have a fitted effect of over 40% in size
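Tdp1 1 nM final; 15 min RT w/ cpd; substrate 15 nM, 5 min; beads 10 ug/ml, 10 min; AlphaScreen read. Neg ctrl: no enzyme.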
Rango dissoc inh: inhibition of RanGTP-driven Rango-importin beta dissociation; O95149+P62826; 0.071% of 340,000 active; AID 540253; Potency, µM (series often up to 46.1 µM); Biochemical FRET Rango-importin beta, RanGTP-induced dissociation; note: nearly all actives have a fitted effect of over 45% in size
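Quantitative HTS using a FRET biosensor: 0.1 uM Rango, 0.25 uM importin beta, 0.6 uM Ran, 2 mM GTP, 0.2 uM RCC1 final, PBS with DTT, Tween-20 and BSA. Post-read taken 45 min after Ran addition.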
Rango complex inh: inhibitors of Rango-importin beta complex formation | Q14974 | Rango CFP/YFP FRET sensor + importin beta, 45 min | Potency, µM (doses to about 92.2 µM) | 0.031% of 340,000 active; note: nearly all actives have a fitted effect of over 15% in size
Target sequence (Q14974 whole entry, looked up): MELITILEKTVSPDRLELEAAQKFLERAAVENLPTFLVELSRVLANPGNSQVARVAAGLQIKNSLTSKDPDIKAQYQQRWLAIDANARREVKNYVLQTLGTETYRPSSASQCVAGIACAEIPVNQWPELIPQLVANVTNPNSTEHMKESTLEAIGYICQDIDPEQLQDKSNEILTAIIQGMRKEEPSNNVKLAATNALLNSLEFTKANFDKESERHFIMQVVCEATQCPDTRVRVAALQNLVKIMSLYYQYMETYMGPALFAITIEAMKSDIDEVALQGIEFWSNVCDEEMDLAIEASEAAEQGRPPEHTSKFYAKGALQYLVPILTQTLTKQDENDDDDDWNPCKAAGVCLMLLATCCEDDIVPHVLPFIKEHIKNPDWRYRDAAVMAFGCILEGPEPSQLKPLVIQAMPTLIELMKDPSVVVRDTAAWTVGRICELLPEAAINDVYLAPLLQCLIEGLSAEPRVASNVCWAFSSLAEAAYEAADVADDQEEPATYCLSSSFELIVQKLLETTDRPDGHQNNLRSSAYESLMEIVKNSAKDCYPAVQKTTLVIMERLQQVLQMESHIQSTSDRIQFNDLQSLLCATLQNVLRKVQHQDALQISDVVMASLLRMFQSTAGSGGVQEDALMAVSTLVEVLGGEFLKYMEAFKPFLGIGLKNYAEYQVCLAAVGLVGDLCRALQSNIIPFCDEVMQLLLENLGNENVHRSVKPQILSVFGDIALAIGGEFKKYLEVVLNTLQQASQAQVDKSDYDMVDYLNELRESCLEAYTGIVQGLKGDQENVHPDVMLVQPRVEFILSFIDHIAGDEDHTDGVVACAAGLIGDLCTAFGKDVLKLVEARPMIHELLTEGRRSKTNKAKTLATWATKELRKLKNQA
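FRET biosensor Rango (snurportin 1 IBB between N-terminal EYFP and C-terminal Cerulean), 50 nM in PBS/1 mM DTT/0.02% Tween-20/0.1% BSA, preincubated 5 min RT with compound; 0.125 microM importin beta added, 45 min RT, CFP/YFP FRET ratio read.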
A number is an active result; i = inactive; ? = inconclusive; nt = no result given. Most compounds without a hit are left out; they make up all but 2.4% or so of the library. Unless noted, calls come from the whole dose curve.

SMILES	PTAP TSG101 blk	ClpP mod	ALOX12 inh	TDP1 block	Rango dissoc inh	Rango complex inh
Cc1cccc(C)c1NC(=O)CN(C)C(=O)CCc1nc2sc3c(c2c(=O)[nH]1)CCCC3	i	i	i	i	i	?
CN(C)c1ccc(-c2nc3cnccn3c2Nc2ccc3c(c2)OCCO3)cc1	i	i	i	i	?	?
O=C1NC(=S)S/C1=C/c1ccc(OC(=O)c2ccco2)cc1	i	i	?	50µM	i	i
COc1nc(-c2ccccc2)ccc1-c1noc(-c2cccs2)n1	i	20µM	i	nt	i	i
O=C(NCCN1CCCCC1)c1cc2ccccc2[nH]1	i	18µM	?	i	i	i
COc1ccc(CCC(=O)N2CCC3(CC2)NC(=O)N(c2cccc(F)c2)N3)cc1	nt	nt	5.01µM	nt	nt	nt
COc1ccc2c(CC(=O)NCCN3C(=O)S/C(=C\c4cccnc4)C3=O)coc2c1	i	13µM	i	i	i	?
O=C(CSC1CCCCC1)c1ccccc1Br	nt	nt	35.5µM	nt	nt	nt
COc1ccc(C)cc1S(=O)(=O)Nc1cccc(-c2ccc(N3CCCCCC3)nn2)c1	i	i	i	i	i	?
Cc1nc(N)c(C#N)c(-c2ccccc2Cl)c1C	i	?	i	i	i	i
O=C1NCCC[C@@H]1NC(=O)[C@@H]1CN(C(=O)CS(=O)(=O)c2ccccc2)CCN1C(=O)c1ccccc1	nt	nt	i	nt	nt	nt
COc1ccc(N2CCN(C(c3cc(OC)ccc3OC)c3nnnn3Cc3ccco3)CC2)cc1 (configuration not stated)	i	i	22µM	i	i	i
CCN1CCN(C(c2ccc(C(F)(F)F)cc2)c2ccc3cccnc3c2O)CC1 (configuration not stated)	i	i	8.9µM	nt	i	i
Cc1ccc(-c2nnc(-c3ccc(Br)cc3)o2)o1	i	32µM	i	i	i	i
COc1ccccc1N1CCN(CC(=O)c2ccc3ccn(C(C)=O)c3c2)CC1	i	?	nt	i	i	i
CC(C)c1ccccc1NC(=S)NC(=O)C1CCCCC1	i	i	16µM	i	i	i
C=CCn1c(SCC(=O)Nc2ccc(N3CCOCC3)cc2)nnc1-c1ccncc1	i	nt	i	i	i	i
CCC1CCCN(C(=O)CN(C)c2ncnc3nc[nH]c23)C1 (configuration not stated)	nt	nt	i	nt	nt	nt
Cc1nc(SCC(=O)Nc2cc(C(N)=O)cc(C(N)=O)c2)c2c(C)c(C)sc2n1	i	i	i	10µM	i	i
CNC(=O)CCC[C@H]1NC[C@@H]2CC1CN(Cc1ccccc1)C2	nt	nt	8.9µM	nt	nt	nt
COC(=O)COc1ccc2cc(-c3ccc(Cl)cc3)c(=O)oc2c1	nt	nt	i	nt	nt	nt
CCOC(=O)N/N=C\C=C\c1ccco1	i	nt	?	i	i	i
CNC(=O)C(C)N1c2cccc3cccc(c23)S1(=O)=O (configuration not stated)	i	?	i	nt	i	i
O=C(NCc1ccc(F)cc1)n1c(-c2ccccc2)c(P(=S)(c2ccccc2)c2ccccc2)c2ccccc21	nt	nt	nt	i	nt	nt
CCCn1c(CCC(=O)O)ccc1-c1ccccc1	i	nt	i	i	i	i
SMILES	PTAP TSG101 blk	ClpP mod	ALOX12 inh	TDP1 block	Rango dissoc inh	Rango complex inh
CSc1ccccc1OCc1cc(C(=O)NCCN2CCCC(O)C2)no1 (configuration not stated)	i	28.2µM	i	i	i	i
Cc1cc(C2CCCN2Cc2coc(-c3ccccc3)n2)on1 (configuration not stated)	nt	nt	i	nt	nt	nt
O=C(NCc1cccc(Cl)c1)c1cnc(N2CCCCC2)c2ccccc12	nt	32µM	i	i	nt	nt
O=C(c1cc2cc(Cl)cc(Cl)c2oc1=O)N1CCOCC1	i	22µM	i	i	?	?
Cc1ccccc1-c1cc(C(=O)NCc2cccc(Br)c2)n(CC2CC(c3cccnc3)=NO2)n1 (configuration not stated)	i	i	40µM	i	i	?
Cc1cccc(NC(=O)C(C)n2cnc3c2c(=O)n(C)c(=O)n3C)c1 (configuration not stated)	nt	nt	i	nt	nt	nt
Cc1ccc(C)c(S(=O)(=O)Nc2ccc(S(=O)(=O)Nc3ncccn3)cc2)c1	i	i	i	i	i	i
COc1ccc(S(=O)(=O)N(CCc2ccccc2)CC(=O)NC(C)C)cc1	i	i	32µM	i	i	i
O=C(Nc1ccc(F)cc1)C(c1ccccc1)N1CCN(C(=O)C2CC2)CC1 (configuration not stated)	nt	nt	i	nt	nt	nt
Cc1ccc(CNC(=O)CCC2CCN(S(=O)(=O)c3ccccc3)CC2)o1	nt	nt	i	nt	nt	nt
CC1(C)Cc2ccccc2-c2nc(NCCO)n(-c3ccccc3)c(=O)c21	i	?	i	i	i	i
Cc1ccc(C)c(N2CCN(CCCNC(=O)Cn3c(=O)c4cccn4c4cccnc43)CC2)c1	i	i	i	i	i	i
N=C1/C(=C/c2ccco2)C(=O)N=C2SC(CC(=O)N3CCCC3)=NN12	i	i	i	20µM	i	i
CCOC(=O)C1=C(C)NC(=S)NC1c1ccc(-c2ccc(Cl)cc2)o1 (configuration not stated)	i	i	32µM	i	i	i
Cc1cc(O)c(C(=O)Cc2csc(C)n2)c(O)c1	i	i	i	nt	i	i
C/C(CCc1ccc(OC(C)C)cc1)=N\O	nt	nt	i	nt	nt	nt
COc1ccc(C(=O)Nc2cc(NC(=O)C(C)C)ccc2C)cc1F	nt	nt	i	nt	nt	nt
COCC(C)NC(=O)C(C)N1c2cccc3cccc(c23)S1(=O)=O (configuration not stated)	i	i	i	20µM	i	i
CC(C)(C)c1ccc(/C=N/NC(=O)C23CC4CC(CC(C4)C2)C3)cc1	nt	nt	i	nt	nt	nt
O=c1[nH]c(N2CCc3ccccc3C2)nc2c1CCN(Cc1ccncc1)CC2	nt	nt	i	nt	nt	nt
c1csc(C2Nc3ccccc3-c3nc4ccccc4n32)c1 (configuration not stated)	i	i	i	i	i	i
CC(=O)NC(c1ccc(C)cc1)c1cc([N+](=O)[O-])c2cccnc2c1O (configuration not stated)	i	nt	45µM	i	i	i
Fc1cccc(NC(=S)NNc2ccccc2)c1	i	i	?	nt	i	i
NNc1ccccc1Br	nt	nt	8.9µM	nt	nt	nt
COc1ccc(/C=N/c2c(-c3ccco3)nc3ccccn23)cc1OC	i	28.2µM	?	i	i	i
COc1ccc(N=C2C(=S)N(c3ccc(OC)cc3)C(=NS(=O)(=O)c3ccccc3)N2c2ccccc2)cc1	i	28.2µM	?	nt	i	i
Cc1cc(=O)[nH]c2n[nH]c(-c3ccccc3)c12	i	25.1µM	i	i	i	i
O=S1(=O)CCN(Cc2cn(C[C@H]3C[C@@H](NCc4ccc(F)cc4)[C@H](O)[C@@H]3O)nn2)CC1	nt	nt	13µM	nt	nt	nt
O=C1c2ccc3c4c(ccc(c24)C(=O)N1NC(=O)C(F)(F)F)CC3	i	35.5µM	i	nt	i	i
Cn1c(=O)c(=O)n(C)c2cc(N3CCCC3)c(NS(=O)(=O)c3ccc(Cl)cc3)cc21	i	i	40µM	i	i	i
